HT1080 IDH1KD tx = HT-1080 IDH1 knockdown cell toxicity (counter line); HT-1080 IDH1 knockdown viability, ATP luminescence, 48 h; Potency, µM (top dose mostly 46.1 µM), for the others: top-dose activity, negative = toxicity, most hits filed as cytotoxic; 2% of 360,000 active;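 also: potency is read from the fitted curve at half-maximal effect; 0% = DMSO wells and -100% = cell-free medium wells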
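Cytotoxicity counter-line: IDH1KD HT-1080, 48 h, CellTiter-Glo. Curves classed by r2, magnitude and activity.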
DT40 TDP1 no CPT = qHTS for Inhibitors of human tyrosyl-DNA phosphodiesterase 1 (TDP1): qHTS in cells in absence of CPT | DT40 Tdp1-/- hTDP1 cells, no CPT, ATP luminescence, 48 h | Potency, µM (top dose mostly 46.2 µM), for inactives: at the highest dose activity change, negative = growth inhibition, most hits filed as inhibitors | 15% of 420,000 active | AID 686978, 2013; also: potency is read from the fitted curve at half-maximal effect; nearly all actives have a fitted effect of over 55% in size
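Chicken DT40 Tdp1-/- cells complemented with human TDP1, screened without camptothecin (DMSO vehicle only), 400 cells/well. Compounds pin-transferred, cells incubated at 37 °C for at least 48 hr. Growth read as ATP-dependent luminescence (CellTiter-Glo, 30 min at RT).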
IL1B secr inh = blocks inflammasome-driven IL-1 beta release; THP-1 LPS/ATP IL-1B secretion, AlphaLISA, 16 h; stronger effect = lower value; activity change, % at 57.5 µM; 4.7% of 360,000 active; AID 743279; in the data active = activity change below about -50%; inconclusive = mostly about -30% to -49%
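Secreted IL-1B measured by AlphaLISA bead assay after 16 h compound exposure of THP-1 cells; compounds (final up to 57.5 uM) added 1 h before LPS (250 ng/mL) and ATP (1.25 mM) stimulation; lower signal means less secretion.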
ELG1 DNA repair = inhibitors of ELG1-dependent DNA repair in HEK293T cells. HEK293T ELG1-luciferase reporter, luminescence, 16 h; DNA damage induced by 5-fluorouridine. Potency, µM (highest dose often 46.1 µM), for inactives: at the top dose activity change, negative = inhibition, most hits filed as inhibitors. 2.3% of 330,000 active. AID 504467; also: potency is read from the fitted curve at half-maximal effect; nearly all actives have a fitted effect of over 55% in size
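In this reporter screen, reduction of luminescence relative to DMSO vehicle indicated activity. Compounds and 5-fluorouridine were added together to 2,000 cells per well, incubated for 16 hr at 37 °C, then developed with ONE-Glo.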
HT1080-NT tox = kills 2HG-producing HT-1080-NT fibrosarcoma cells. Potency, µM (series often up to 46.1 µM), without a hit: at the top dose activity, negative = less viability, hits mostly cytotoxic. HT-1080-NT fibrosarcoma viability, CellTiter-Glo ATP luminescence, 48 h. 1.6% of 360,000 active;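 also: NT is the 2HG producing partner of a matched IDH1 knockdown line; potency is read from the fitted curve at half-maximal effect; 0% = DMSO-treated cells and -100% = media-only wells without cells; nearly all actives have a fitted effect of over 55% in size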
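Viability of the 2HG-overproducing fibrosarcoma line after 48 hours of compound exposure at 37 degrees C was determined by luminescence with CellTiter-Glo, and concentration-effect curves were then fitted and categorized.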
TDP1 cell CPT = DT40-hTDP1 cell growth loss with CPT; 12% of 420,000 active; AID 686979; chicken DT40 Tdp1-/-;hTDP1 cells + 20 nM CPT, ATP luminescence, 48 h; Potency, µM (series often up to 46.2 µM), for the others: top-dose activity change, negative = growth inhibition, hits mostly inhibitors; also: potency is read from the fitted curve at half-maximal effect; nearly all actives have a fitted effect of over 55% in size
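Cell growth measured by CellTiter-Glo luminescence after a minimum 48 h, 37 C compound exposure with 20 nM CPT in Tdp1-knockout DT40 cells stably expressing hTDP1, seeded 400/well; qHTS titration format.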
Active calls of the source: *; [ ] = another dose, or the depositor's remark. The list is not random: actives were taken first. Their share in the collection is about 19%. Unless noted, calls follow the shape of the dose curve; as a rule, active = well fitted curve in the direction sought with a large enough effect; inconclusive = small, poorly fitted or top-dose-only effect, or another doubt; inactive = no such curve, though single readings can be large; an effect the other way counts as inactive or inconclusive. Unless noted, % is scaled to controls: 0 for no effect and ±100 for the full control effect.

Screening Cc1cc(C)n(-c2nc3cc(Cl)c(Cl)cc3nc2Nc2c(C)cccc2C)n1 returned DT40 TDP1 no CPT 1.0% and TDP1 cell CPT 9.0%.
Screening Cc1ccc(Nc2nc(-c3c(C)nc4ncccn34)cs2)cc1 returned HT1080 IDH1KD tx inconclusive, DT40 TDP1 no CPT 0.0065µM*, IL1B secr inh -98.4*, ELG1 DNA repair 4.5%, HT1080-NT tox 0.184µM* and TDP1 cell CPT 0.0184µM*.
Screening COc1cc(C)c2ccccc2n1 returned DT40 TDP1 no CPT -0.7% and TDP1 cell CPT -6.5%.
`Cc1cc(C)c(C(=O)Nc2ccc(Br)c(C(F)(F)F)c2)c(C)c1` gave HT1080 IDH1KD tx -27.5%, DT40 TDP1 no CPT 11.6µM*, IL1B secr inh 0.0, ELG1 DNA repair -7.3%, HT1080-NT tox -3.7% and TDP1 cell CPT 16.4µM*.
NC(=O)c1ccccc1OCc1nnc(-c2ccccc2Br)o1 was read as HT1080 IDH1KD tx -6.2%, DT40 TDP1 no CPT 29.1µM*, IL1B secr inh 15.9, ELG1 DNA repair 0.0%, HT1080-NT tox 0.4% and TDP1 cell CPT 23.1µM*.
Screening COc1cccc(/C=N/Nc2nn3cnnc3c3ccccc23)c1 returned HT1080 IDH1KD tx 4.1%, DT40 TDP1 no CPT 20.6µM*, IL1B secr inh -3.1, ELG1 DNA repair inconclusive, HT1080-NT tox 3.3% and TDP1 cell CPT 13µM*.
CCC(=O)N(Cc1cc2cc(OC)ccc2[nH]c1=O)c1ccccc1OC was read as HT1080 IDH1KD tx 1.3%, DT40 TDP1 no CPT inconclusive, IL1B secr inh inconclusive, HT1080-NT tox 5.6% and TDP1 cell CPT inconclusive.
`CN(C)c1ccc2c(=O)cc[nH]c2c1` gave HT1080 IDH1KD tx 24.7%, DT40 TDP1 no CPT 4.2%, IL1B secr inh 21.3, HT1080-NT tox 9.2% and TDP1 cell CPT -5.3%.
`Cn1c(CNC(=O)c2ccc3c(c2)OCO3)nnc1SCC(=O)Nc1ccc(F)cc1F` gave HT1080 IDH1KD tx 5.7%, DT40 TDP1 no CPT -7.0%, IL1B secr inh -0.7, ELG1 DNA repair 3.1%, HT1080-NT tox 0.0% and TDP1 cell CPT 4.6%.
COc1ccc(NC(=O)COC(C)=O)cc1Cl was read as HT1080 IDH1KD tx 4.5%, DT40 TDP1 no CPT 12.0%, IL1B secr inh -5.2, ELG1 DNA repair 11.4%, HT1080-NT tox 7.7% and TDP1 cell CPT inconclusive.
`CCOc1ccc(N(CC(=O)Nc2ccccc2CC)S(=O)(=O)c2c(C)noc2C)cc1` gave DT40 TDP1 no CPT 3.66µM* and TDP1 cell CPT 4.61µM*.
For CCCS(=O)(=O)NCc1c(C)ncc2c1CCN(C(=O)c1cccc(C(F)(F)F)c1)C2 the results were DT40 TDP1 no CPT -8.8% and TDP1 cell CPT 4.2%[9.04 µM].
For COc1cccc(NC(=O)C2CCC(CNS(=O)(=O)c3ccc4c(c3)CCCC(=O)N4)CC2)c1 (stereo unspecified) the results were DT40 TDP1 no CPT 14.6µM* and TDP1 cell CPT 11.6µM*.
CC(C)Nc1nc(NCCN2CCNC2=O)c2sccc2n1 was read as HT1080 IDH1KD tx 0.0%, DT40 TDP1 no CPT -1.0%, IL1B secr inh 33.6, HT1080-NT tox 13.4% and TDP1 cell CPT 10.4%.
For C=Cc1ccc(Cn2c(C)c(C(=O)NCCC#N)sc2=O)cc1 the results were HT1080 IDH1KD tx 3.5%, DT40 TDP1 no CPT -13.5%, IL1B secr inh -22.5, HT1080-NT tox 4.6% and TDP1 cell CPT -2.5%.
`Cc1nn(C(=O)c2ccc(Br)cc2)c(C)c1S(=O)(=O)N1CCOCC1` gave DT40 TDP1 no CPT -0.1% and TDP1 cell CPT -4.8%.
Cc1ccc(CNC(=O)c2ccc(Cn3c(=O)c4ccccc4n(CC(=O)Nc4ccc(C)cc4C)c3=O)cc2)cc1 was read as DT40 TDP1 no CPT inconclusive and TDP1 cell CPT 16.4µM*.
Cc1cccc(N(C)c2cc(C)nc3nc(C)nn23)c1 was read as HT1080 IDH1KD tx -2.5%, DT40 TDP1 no CPT inconclusive, IL1B secr inh 74.5, ELG1 DNA repair -13.3%, HT1080-NT tox -15.9% and TDP1 cell CPT 16.4µM*.
For CC(NC(=S)NC1CCCCC1)c1ccc(C(C)(C)C)cc1 (stereo unspecified) the results were HT1080 IDH1KD tx 23.1µM*, DT40 TDP1 no CPT inconclusive, IL1B secr inh -20.0, ELG1 DNA repair 0.0%, HT1080-NT tox -27.1% and TDP1 cell CPT 9.2µM*.
Screening O=C(c1ccco1)n1nc(-c2ccccc2)nc1NCc1ccccc1Cl returned DT40 TDP1 no CPT inconclusive and TDP1 cell CPT -27.7%.
For COC(=O)c1ccc(NC(=O)c2c(NCc3ccc(C)o3)sc3c2CCCC3)cc1 the results were DT40 TDP1 no CPT inconclusive and TDP1 cell CPT 14.6µM*.
For COc1cccc(NC(=O)Cn2c(=O)n(CC(=O)NCc3ccc(C)cc3)c(=O)c3sccc32)c1 the results were DT40 TDP1 no CPT -24.7% and TDP1 cell CPT inconclusive.
Screening Cc1ccc2nc(-c3ccc4c(c3)OCCO4)cn2c1 returned HT1080 IDH1KD tx 2.31µM*, DT40 TDP1 no CPT 1.64µM*, IL1B secr inh 54.2, ELG1 DNA repair inconclusive, HT1080-NT tox 3.66µM* and TDP1 cell CPT 1.3µM*.
Cc1cccc(N2CCN(C(=O)CCNS(=O)(=O)c3cccs3)CC2C)c1 (stereo unspecified) was read as HT1080 IDH1KD tx -19.5%, DT40 TDP1 no CPT 20.6µM*, IL1B secr inh 22.5, ELG1 DNA repair 14.3%, HT1080-NT tox -17.9% and TDP1 cell CPT inconclusive.
Screening O=C(c1csnn1)N1CCC[C@@]2(CCN(c3ccccn3)C2)C1 returned DT40 TDP1 no CPT -2.6% and TDP1 cell CPT 4.4%.
